In PubChem BioAssay (Tox21):
Inconclusive results are not listed. The source made the active and inactive calls. Unless noted, the call rests on the fitted dose curve; in most records, active means well fitted curve in the direction sought with a large enough effect in the repeat runs; inconclusive means weak or mixed curves; inactive means no such curve, though single readings can be large; an effect the other way counts as inactive or inconclusive.

Key:
[1] = qHTS assay to identify small molecule antagonists of the estrogen related receptor (ERR) signaling pathway (AID 1224819; further: nearly all actives have a fitted effect of over 50% in size; further: potency means the concentration at half of the fitted maximal effect)
Summary of the method: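 Compounds dissolved in DMSO were pin-transferred onto ERR cells that had been plated 6 h earlier, and cells were then incubated 18 h at 37 C; signal was luciferase luminescence via One-Glo.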

[2] = system: estrogen-related receptor alpha (ERRalpha) with PGC-1alpha coactivator, human; experiment: qHTS assay to identify small molecule antagonists of the estrogen related receptor signaling pathway with the pleiotropic PPARgamma coactivator (PGC) (AID 1224821; calls by dose curve; further: nearly all actives have a fitted effect of over 50% in size; further: potency means the concentration at half of the fitted maximal effect)
Summary of the method: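 Screening used NTP's PGC/ERR cells, dosed via pin tool with compound in DMSO alongside positive and negative controls. After 18 h at 37 C, One-Glo reagent sat 30 min at room temperature before luminescence detection.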

[3] = qHTS assay to identify small molecule antagonists of the estrogen related receptor signaling pathway with the pleiotropic PPARgamma coactivator (PGC) cell viability counter screen (AID 1224822; further: potency means the concentration at half of the fitted maximal effect)
Summary of the method: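 Counter screen for cell viability: PGC/ERR cells, 6 h pre-incubation after plating, 17.5 h compound exposure at 37 C, fluorescence from CellTiter-Fluor after 30 min.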

[4] = qHTS assay to identify small molecule agonists of the estrogen related receptor signaling pathway with the pleiotropic PPARgamma coactivator (PGC) (AID 1224823); further: on the % scale 0 is the no-effect control and ±100 the full control effect
Summary of the method: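 In this quantitative high-throughput screen, an 18 h, 37 C treatment of PGC/ERR cells with compounds in DMSO preceded a One-Glo luminescence read taken after 30 min at room temperature.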

[5] = qHTS assay to identify small molecule agonists of the estrogen related receptor (ERR) signaling pathway (AID 1224820); further: on the % scale 0 is the no-effect control and ±100 the full control effect
Summary of the method: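 Following a 6 h settling period, 2,000 ERR cells per well receive DMSO-dissolved compounds by pin tool and incubate 18 h at 37 C; agonist activity is scored from One-Glo luminescence read 30 min post-addition.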

[6] = target: Glucocorticoid receptor (Homo sapiens) (UniProt P04150); experiment: qHTS assay to identify small molecule antagonists of the glucocorticoid receptor (GR) signaling pathway (AID 720692; active means well fitted inhibition curve with a large enough effect in the signal ratio in the repeat runs, not every such curve was filed as active; the % refers to the signal ratio; further: potency means the concentration at half of the fitted maximal effect)
Summary of the method: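 Tox21 10K library screened in concentration-response for blockade of dexamethasone (5 nM final)-induced GRE-bla reporter activity in HeLa cells; 18 h treatment, fluorescence read.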

Aromatase (Homo sapiens) = Aromatase (Homo sapiens) (UniProt P11511); experiment: qHTS assay to identify aromatase inhibitors (AID 743083); further: nearly all actives have a fitted effect of over 55% in size; further: potency means the concentration at half of the fitted maximal effect
[7] = target: Aryl hydrocarbon receptor (Homo sapiens) (UniProt P35869); experiment: qHTS assay to identify small molecule that activate the aryl hydrocarbon receptor (AhR) signaling pathway (AID 743085); further: nearly all actives have a fitted effect of over 15% in size; further: potency means the concentration at half of the fitted maximal effect
Summary of the method: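 Stably transfected human liver carcinoma cells (HG2L7.5c1; 20 DRE-firefly luciferase) were incubated 5 h, dosed, and kept 24 h at 37C. Agonism was scored from increased luciferase luminescence.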

[8] = qHTS assay to identify small molecule agonists of the estrogen related receptor (ERR) signaling pathway from Tox21 library (AID 1224849; calls by dose curve; further: on the % scale 0 is the no-effect control and ±100 the full control effect; nearly all actives have a fitted effect of over 15% in size); details: ERR reporter cell line, ONE-Glo luciferase, 18 h; at 92.4 µM (top of the series) unless noted
Summary of the method: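 Tox21 compounds tested for ERR agonism in an NTP reporter cell line: 18 h treatment at 37 C, then ONE-Glo luminescence.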

[9] = Caspase-3/7 induction in HepG2 cells by small molecules, qHTS assay (AID 1346978); further: on the % scale 0 is the no-effect control and ±100 the full control effect; nearly all actives have a fitted effect of over 15% in size
Summary of the method: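 Caspase-3/7 induction was measured by Caspase-Glo 3/7 luminescence (30 min, room temperature) after a 17 hr compound exposure of wild-type HepG2 cells seeded at 2,000 per well and pre-incubated 5 hr.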

[10] = target: Acetylcholinesterase (Homo sapiens) (UniProt P22303); experiment: Acetylcholinesterase (AChE) small molecule antagonists: colormetric cell-based qHTS assay (AID 1347395; calls by dose curve; further: on the % scale 0 is the no-effect control and ±100 the full control effect; nearly all actives have a fitted effect of over 30% in size)
Summary of the method: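 After overnight attachment at 37 C, SH-SY5Y cells get 30 min compound exposure; detection cocktail (acetylthiocholine, DTNB) then incubates 90 min at 37 C, and absorbance reflects AChE-generated thiocholine.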

[11] = target: Acetylcholinesterase (Homo sapiens) (UniProt P22303); experiment: Acetylcholinesterase (AChE) small molecule antagonists: enzyme-based qHTS assay (AID 1347397; calls by dose curve; further: on the % scale 0 is the no-effect control and ±100 the full control effect; nearly all actives have a fitted effect of over 55% in size); details: Potency: AChE enzyme activity inhibition; outcome: AChE enzyme activity inhibition
Summary of the method: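 First, recombinant human AChE (50 mU/mL as dispensed) received test compound or DMSO. Second, plates stood 30 min at room temperature. Third, DTNB and acetylthiocholine were added, followed by 10 min at room temperature and colorimetric detection.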

[12] = target: Acetylcholinesterase (Homo sapiens) (UniProt P22303); experiment: Acetylcholinesterase (AChE) small molecule antagonists: fluorescence cell-based qHTS assay (AID 1347398; calls by dose curve; further: on the % scale 0 is the no-effect control and ±100 the full control effect; nearly all actives have a fitted effect of over 50% in size); details: Potency: AChE activity; outcome: AChE activity
Summary of the method: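 Homogeneous quantitative HTS format. SH-SY5Y cells seeded at 2,000 per well settle overnight at 37 C. Compound pretreatment runs 30 min (37 C, 5% CO2); substrate/probe mix then reacts 40 min at RT before reading 490/520 nm.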

[13] = target: Acetylcholinesterase (Homo sapiens) (UniProt P22303); experiment: Acetylcholinesterase (AChE) small molecule antagonists: enzyme-based qHTS assay with human liver microsomes (AID 1347399; calls by dose curve; further: on the % scale 0 is the no-effect control and ±100 the full control effect; nearly all actives have a fitted effect of over 60% in size); details: Potency: qHTS inhibition; outcome: qHTS inhibition
Summary of the method: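 Recombinant human AChE (50 mU/mL in the enzyme mix) and human liver microsomes (0.25 mg/mL final) were preincubated with compound and NADPH (0.25 mg/mL final) for 30 min at 37 C. Acetylthiocholine/DTNB was then added; thiocholine was read colorimetrically after 10 min at room temperature.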

[14] = qHTS assay to identify small molecule agonists of H2AX (AID 1224845; active means well fitted activation curve with a large enough effect in the signal ratio in the repeat runs, not every such curve was filed as active; the % refers to the signal ratio; further: on the % scale 0 is the no-effect control and ±100 the full control effect)
Summary of the method: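 Phospho-H2AX Ser139 measured by HTRF (ex 320 nm; em 665 and 620 nm) after 24 hr antibody incubation. Compounds, 15 concentrations, 0.76% DMSO, were applied to CHO-K1 cells for 3hr at 37C before lysis.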

[15] = qHTS assay to test for compound auto fluorescence at 590 nm (red) in HepG2 cells (AID 720674); further: on the % scale 0 is the no-effect control and ±100 the full control effect
Summary of the method: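 We screened compounds on adherent HepG2 cells, incubating them for an hour at 37 C in 5% CO2 before reading emission at 590 nm under 540 nm excitation; values reflect equivalence to Rose Bengal sodium fluorescence.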

[16] = qHTS assay to test for compound auto fluorescence at 535 nm (green) in HepG2 cells (AID 720675); further: on the % scale 0 is the no-effect control and ±100 the full control effect
[17] = qHTS assay to test for compound auto fluorescence at 460 nm (blue) in HEK293 cells (AID 720678); further: on the % scale 0 is the no-effect control and ±100 the full control effect
Summary of the method: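 HEK293, 2,000 cells/well, 10% dialyzed FBS; attach 4-5 hr 37C; pin compound or DMSO; o/n 37C/5% CO2; fluorescence 405/460 nm; triamterene-equivalent units.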

[18] = qHTS assay to test for compound auto fluorescence at 590 nm (red) in HEK293 cells (AID 720679); further: on the % scale 0 is the no-effect control and ±100 the full control effect
Summary of the method: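 Intensity at 540nm excitation and 590nm emission is reported as Rose Bengal sodium-equivalent autofluorescence. Measurements followed overnight exposure (37C, 5% CO2) of HEK293 cells, 2,000 per well, to 23 nL compound.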

[19] = qHTS assay to test for compound auto fluorescence at 535 nm (green) in HEK293 cells (AID 720680); further: on the % scale 0 is the no-effect control and ±100 the full control effect
[20] = qHTS assay to test for compound auto fluorescence at 460 nm (blue) in HEK293 cell free culture (AID 720681); further: on the % scale 0 is the no-effect control and ±100 the full control effect
Summary of the method: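 Blue fluorescence (Ex 405/Em 460 nm, triamterene-equivalent) was read immediately after pin transfer of compound or DMSO into medium (DMEM, 10% FBS) without cells.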

[21] = qHTS assay to test for compound auto fluorescence at 535 nm (green) in HEK293 cell free culture (AID 720682); further: on the % scale 0 is the no-effect control and ±100 the full control effect
Summary of the method: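 Each library compound, or DMSO control, is added by pintool to medium alone, comprising DMEM and 10% FBS. Emission at 535 nm following 485 nm excitation is quantified against fluorescein.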

[22] = qHTS assay to test for compound auto fluorescence at 590 nm (red) in HEK293 cell free culture (AID 720683); further: on the % scale 0 is the no-effect control and ±100 the full control effect
Summary of the method: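 Red-channel autofluorescence of compounds in culture medium (DMEM, 10% FBS), no cells, measured at 540/590 nm. Rose Bengal sodium is the reference fluorophore for equivalence.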

[23] = qHTS assay to test for compound auto fluorescence at 590 nm (red) in HepG2 cell free culture (AID 720684); further: on the % scale 0 is the no-effect control and ±100 the full control effect
Summary of the method: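 No cells present: MEM + 10% FBS only. Compound pinned in, red label read (540/590 nm). Activity = fluorescence equivalent to Rose Bengal sodium.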

[24] = qHTS assay to test for compound auto fluorescence at 460 nm (blue) in HepG2 cell free culture (AID 720685); further: on the % scale 0 is the no-effect control and ±100 the full control effect
Summary of the method: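 Cell-free plates of MEM plus 10% FBS received 23 nL compound or DMSO vehicle; blue-channel (405/460 nm) intensity scored against triamterene as reference fluorophore.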

[25] = qHTS assay to test for compound auto fluorescence at 460 nm (blue) in HepG2 cells (AID 720687); further: on the % scale 0 is the no-effect control and ±100 the full control effect
Summary of the method: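 Blue-channel autofluorescence (Ex/Em 405/460 nm, triamterene-equivalent) was measured after 1 hr compound exposure at 37 C, 5% CO2. Cells were HepG2, plated overnight at 37 C in MEM plus 10% FBS.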

[26] = target: Luciferin 4-monooxygenase (Photinus pyralis) (UniProt P08659); experiment: qHTS assay to identify small molecule inhibitors of firefly luciferase (AID 1224835); further: on the % scale 0 is the no-effect control and ±100 the full control effect; nearly all actives have a fitted effect of over 25% in size
Summary of the method: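 Inhibition of purified Photinus luciferase is measured by luminescence. Substrate levels (D-luciferin, ATP) sit at their KM values. Each compound is tested in a concentration series.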

[27] = qHTS RealTime-Glo MT Cell Viability Assay in HEK293 cells - 0 hour (AID 1224880); further: top concentration of the series differs between compounds; on the % scale 0 is the no-effect control and ±100 the full control effect; nearly all actives have a fitted effect of over 45% in size
Summary of the method: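 HEK293 + NanoLuc + prosubstrate, 600 cells/well; 5 h, 37 C/5% CO2; compound 23 nL in DMSO by pintool; 37 C; luminescence read at 0, 8, 16, 24, 32 and 40 h time points.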

[28] = qHTS assay to identify small molecule HDAC inhibitors (AID 1259364);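 further: wild-type HCT-116 cells with endogenous class I/II HDAC activity; top concentration of the series differs between compounds; on the % scale 0 is the no-effect control and ±100 the full control effect; nearly all actives have a fitted effect of over 45% in size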
Summary of the method: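 Screening used wild-type human colon HCT-116 cells incubated overnight, dosed with compounds for 2 hours, and assayed with a homogeneous luminogenic HDAC I/II reagent for 30 minutes at room temperature.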

[29] = qHTS assay to identify small molecule antagonists of the progesterone receptor (PR) signaling pathway - cell viability counter screen (AID 1346798); further: on the % scale 0 is the no-effect control and ±100 the full control effect; nearly all actives have a fitted effect of over 50% in size
Summary of the method: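 In the same plates used for the beta-lactamase readout, cell viability of compound- and R5020-treated PR-UAS-bla HEK293T cells (16 hr, 37C) was assessed by CellTiter-Glo luminescence.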

Acetylcholinesterase (Homo sapiens), sequence (P22303 whole entry, looked up): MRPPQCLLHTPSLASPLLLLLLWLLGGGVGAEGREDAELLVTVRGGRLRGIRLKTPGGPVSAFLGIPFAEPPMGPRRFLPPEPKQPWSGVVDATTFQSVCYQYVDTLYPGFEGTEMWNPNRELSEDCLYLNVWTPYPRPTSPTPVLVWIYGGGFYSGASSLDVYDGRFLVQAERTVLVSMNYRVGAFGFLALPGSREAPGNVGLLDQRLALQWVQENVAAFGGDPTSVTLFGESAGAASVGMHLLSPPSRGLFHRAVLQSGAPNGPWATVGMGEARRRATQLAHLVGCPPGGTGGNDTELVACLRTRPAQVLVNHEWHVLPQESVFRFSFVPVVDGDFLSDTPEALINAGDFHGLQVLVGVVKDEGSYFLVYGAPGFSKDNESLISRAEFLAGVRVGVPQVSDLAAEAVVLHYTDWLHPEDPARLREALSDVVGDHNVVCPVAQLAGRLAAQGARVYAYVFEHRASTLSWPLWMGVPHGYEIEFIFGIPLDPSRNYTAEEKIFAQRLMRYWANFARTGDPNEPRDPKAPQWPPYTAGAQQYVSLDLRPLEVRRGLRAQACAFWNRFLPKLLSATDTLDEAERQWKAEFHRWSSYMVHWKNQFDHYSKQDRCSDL
Luciferin 4-monooxygenase (Photinus pyralis), sequence (P08659 whole entry, looked up): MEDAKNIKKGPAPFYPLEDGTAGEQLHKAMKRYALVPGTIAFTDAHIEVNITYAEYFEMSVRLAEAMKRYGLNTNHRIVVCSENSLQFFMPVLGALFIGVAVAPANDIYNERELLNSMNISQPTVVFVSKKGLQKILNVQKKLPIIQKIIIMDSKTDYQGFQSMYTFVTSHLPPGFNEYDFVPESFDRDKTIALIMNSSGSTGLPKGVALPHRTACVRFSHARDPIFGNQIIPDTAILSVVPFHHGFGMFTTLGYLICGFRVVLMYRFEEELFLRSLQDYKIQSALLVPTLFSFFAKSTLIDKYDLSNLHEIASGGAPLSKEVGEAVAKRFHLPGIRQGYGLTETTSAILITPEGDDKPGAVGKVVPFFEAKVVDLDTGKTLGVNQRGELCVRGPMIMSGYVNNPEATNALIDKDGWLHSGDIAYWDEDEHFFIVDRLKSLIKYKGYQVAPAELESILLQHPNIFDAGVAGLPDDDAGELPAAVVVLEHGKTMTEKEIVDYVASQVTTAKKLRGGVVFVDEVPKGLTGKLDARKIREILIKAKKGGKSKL
Aryl hydrocarbon receptor (Homo sapiens), sequence (P35869 whole entry, looked up): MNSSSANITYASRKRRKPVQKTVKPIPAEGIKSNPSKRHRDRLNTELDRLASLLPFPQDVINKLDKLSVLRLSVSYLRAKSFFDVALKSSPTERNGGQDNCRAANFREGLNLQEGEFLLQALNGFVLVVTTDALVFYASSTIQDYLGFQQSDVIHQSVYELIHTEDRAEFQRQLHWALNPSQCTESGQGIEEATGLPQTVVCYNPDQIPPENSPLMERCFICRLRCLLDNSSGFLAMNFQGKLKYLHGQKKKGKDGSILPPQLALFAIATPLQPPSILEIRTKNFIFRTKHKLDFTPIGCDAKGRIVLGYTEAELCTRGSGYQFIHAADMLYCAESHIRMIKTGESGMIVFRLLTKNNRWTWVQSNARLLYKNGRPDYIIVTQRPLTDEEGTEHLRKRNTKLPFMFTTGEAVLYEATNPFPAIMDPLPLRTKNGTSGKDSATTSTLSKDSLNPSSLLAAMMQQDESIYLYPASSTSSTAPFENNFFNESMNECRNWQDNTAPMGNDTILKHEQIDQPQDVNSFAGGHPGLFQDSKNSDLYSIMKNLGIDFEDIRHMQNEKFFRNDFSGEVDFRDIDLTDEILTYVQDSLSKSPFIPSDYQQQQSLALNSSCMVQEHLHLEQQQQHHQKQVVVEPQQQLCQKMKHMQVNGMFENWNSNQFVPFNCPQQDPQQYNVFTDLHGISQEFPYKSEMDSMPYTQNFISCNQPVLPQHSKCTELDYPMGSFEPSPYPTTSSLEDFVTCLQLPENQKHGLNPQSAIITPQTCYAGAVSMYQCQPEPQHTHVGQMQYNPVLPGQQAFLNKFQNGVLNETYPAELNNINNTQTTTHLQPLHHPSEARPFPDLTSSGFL
Aromatase (Homo sapiens), sequence (P11511 whole entry, looked up): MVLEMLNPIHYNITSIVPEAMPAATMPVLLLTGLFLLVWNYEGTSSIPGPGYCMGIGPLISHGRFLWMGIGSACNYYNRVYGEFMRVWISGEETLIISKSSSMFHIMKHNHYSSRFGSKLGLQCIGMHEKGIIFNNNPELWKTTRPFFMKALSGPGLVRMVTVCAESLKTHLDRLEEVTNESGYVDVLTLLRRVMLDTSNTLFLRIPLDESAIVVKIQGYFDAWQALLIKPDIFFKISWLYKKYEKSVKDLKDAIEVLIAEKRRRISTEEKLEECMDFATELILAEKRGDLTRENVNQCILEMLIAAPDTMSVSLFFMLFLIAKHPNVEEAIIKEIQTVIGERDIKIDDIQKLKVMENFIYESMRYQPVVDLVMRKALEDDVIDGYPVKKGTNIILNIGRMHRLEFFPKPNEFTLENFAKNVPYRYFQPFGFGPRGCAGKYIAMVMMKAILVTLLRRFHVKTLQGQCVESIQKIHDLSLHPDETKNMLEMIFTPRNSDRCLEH
Glucocorticoid receptor (Homo sapiens), sequence (P04150 whole entry, looked up): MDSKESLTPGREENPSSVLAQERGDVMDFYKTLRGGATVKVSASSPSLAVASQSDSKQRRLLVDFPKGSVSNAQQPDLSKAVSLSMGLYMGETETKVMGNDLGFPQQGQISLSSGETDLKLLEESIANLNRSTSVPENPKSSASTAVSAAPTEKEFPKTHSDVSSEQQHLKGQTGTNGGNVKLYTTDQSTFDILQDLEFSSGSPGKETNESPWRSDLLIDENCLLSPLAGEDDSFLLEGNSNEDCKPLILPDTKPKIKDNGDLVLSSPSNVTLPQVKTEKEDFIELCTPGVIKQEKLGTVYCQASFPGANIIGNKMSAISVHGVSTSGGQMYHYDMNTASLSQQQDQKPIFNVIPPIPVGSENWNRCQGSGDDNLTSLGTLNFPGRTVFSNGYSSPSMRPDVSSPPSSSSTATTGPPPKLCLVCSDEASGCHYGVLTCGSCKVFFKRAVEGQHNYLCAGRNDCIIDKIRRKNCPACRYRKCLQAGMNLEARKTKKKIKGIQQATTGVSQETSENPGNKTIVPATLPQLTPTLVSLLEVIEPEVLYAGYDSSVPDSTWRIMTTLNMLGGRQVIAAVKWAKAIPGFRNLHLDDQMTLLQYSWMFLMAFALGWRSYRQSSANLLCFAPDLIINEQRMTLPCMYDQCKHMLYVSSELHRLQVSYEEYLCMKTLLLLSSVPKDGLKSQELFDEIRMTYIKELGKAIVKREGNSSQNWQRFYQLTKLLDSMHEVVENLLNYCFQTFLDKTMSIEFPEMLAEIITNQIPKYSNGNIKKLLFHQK

O=[N+]([O-])c1cc(O)c(O)c([N+](=O)[O-])c1
inactive: Potency [1] | Potency [2] | Potency [3] | Potency [4]

O=S1(=O)N(CCN2CC=C(c3c[nH]c4cc(F)ccc34)CC2)c2cccc3c2N1CCC3
inactive: Potency [5] | Potency [4]
active: Potency [1] 16.2 µM | Potency [2] 23.7 µM

Nc1ccc(N)c2ccccc12
inactive: activity change, positive = activation [8] -69.5% | Potency [9] | Potency [10] | Potency [11] | Potency [12] | Potency [13]
active: Potency [6] 24.5 µM | Potency (Aromatase (Homo sapiens)) 3.06 µM | Potency [7] 0.968 µM

CN1CC[C@@]2(C)c3cc(O)ccc3N(C)C12 (stereo partly specified)
inactive: Potency [5] | Potency [4]

O=C1OC(=O)c2c(Br)c(Br)c(Br)c(Br)c21
inactive: Potency (Aromatase (Homo sapiens)) | Potency [7] | Potency [14] | Potency [9] | Potency [10] | Potency [11] | Potency [12] | Potency [13]

CCNC(=O)[C@H]1O[C@@H](n2cnc3c(N)ncnc32)[C@H](O)C1O (stereo partly specified)
inactive: Potency [5] | Potency [2] | Potency [3]

CC(=O)c1c(O)c(C)c(O)c(Cc2c(O)c3c(c(C(=O)/C=C/c4ccccc4)c2O)OC(C)(C)C=C3)c1O
inactive: Potency [5] | Potency [4]
active: Potency [1] 10.6 µM | Potency [3] 3.48 µM

CC1(C(=O)O)C2CCC(O2)C1(C)C(=O)O (stereo unspecified)
inactive: Potency [5] | Potency [2]

Cc1ccc2ccccc2c1C
inactive: outcome [15] | Potency [16] | Potency [17] | outcome [18] | Potency [19] | Potency [20] | Potency [21] | outcome [22] | outcome [23] | Potency [24] | Potency [25] | Potency [26] | outcome [27] | outcome [28] | Potency [29]
